The record followed here is PubChem BioAssay (NCATS).

Records with an inconclusive call do not appear. Calls of active or inactive are those of the source. The call rests on the fitted dose curve; in most records, active means well fitted cell-killing curve with a large enough effect; inconclusive means small, poorly fitted or top-dose-only effect; inactive means flat fitted curve, though single readings scatter. Peptide text beside a SMILES is read from it. * marks the point of attachment. Octanoyl = CCCCCCCC(=O)*
On the % scale 0 is the no-effect control and ±100 the full control effect; potency means the concentration at half of the fitted maximal effect.

The nature of this assay: SW1088 Cancer Cell Toxicity qHTS against the NCATS CANVASS Library (AID 1347350). Further: nearly all actives have a fitted effect of over 75% in size. The note with it: SW1088 viability, CellTiter-Glo luminescence, 72 h; series mostly up to 38.3 µM; activity change, negative = cytotoxicity: at the top concentration. The source says:
Natural products and their derivatives continue to be wellsprings of nascent therapeutic potential. However, many laboratories have limited resources for biological evaluation, leaving their previously isolated or synthesized compounds largely or completely untested. To address this issue, the Canvass library of natural products was assembled (https://tripod.nih.gov/canvass), in collaboration with academic and industry researchers, for quantitative high-throughput screening (qHTS) across a diverse set of cell-based and biochemical assays. The pure (>85% purity by liquid chromatography/mass spectrometry [LC/MS]) Canvass library of 346 natural products were submitted by 45 academic laboratories and companies around the world. We collected pure natural products to circumvent deconvolution and structure elucidation due to time and resource limitations. The library was formatted into 1536-well plates and evaluated in 50 qHTS (in an 11-pnt concentration series) bioassays with broad scope of disease-relevant mechanisms. The resulting data set from 50 different assays was then systematically analyzed to identify overall trends and specific natural products with interesting biological activities. Reported herein are the results of each individual qHTS and their corresponding assay protocol. National Center for Advancing Translational Sciences (NCATS), Rockville, MD National Institute of Health (NIH), Bethesda, Maryland
Cancer Cell Toxicity protocol for cell lines COV-362, OV-KATE, OV-SAHO, UWB1.289, UWB1.289-WTBRCA1, HEK-293, HPAF-II, Panc-1005, SW1088, or U-118MG. 1. In a 1536 well, white solid bottom tissue culture plates (Corning 7494), corresponding cells (COV-362, OV-KATE, OV-SAHO, UWB1.289, UWB1.289-WTBRCA1, HEK-293, HPAF-II, Panc-1005, SW1088, or U-118MG) were dispensed in each well at a final concentration of 1000 cells / well (6uL volume) using the Multidrop Combi (Thermo Fisher Scientific) dispenser. 2. The plates were incubated for 4 hours at 37 degrees C/5% CO2/95% Rh. 3. Compounds were pin transferred (~23nL volume) via Wako Pin-tool (Wako Automation, Richmond VA) equipped with a 1536 pin head. The assay plates were treated with compounds in an 11-pnt concentration series with a final concentration range of […] to 85uM. 4. Bortezomib was used as a single dose control (0.5mM column 4, rows 1 - 32) at a final concentration of 1.9uM and as a 16pnt titration (1mM; 1:2 dilution; 16-points; n = 2; column 3, rows 1 - 32) with final concentration range of 0.1nM - 3.8uM. 5. The assay plates were incubated for 72 hours at 37 degrees C/5% CO2/95% Rh. 6. 3uL CellTiter-Glo detection reagent was then added to the plates (columns 2 - 48, rows 1 - 32) and incubated at room temperature for additional 15min. 7. Luminescence signal was acquired via the ViewLux plate reader (PerkinElmer) using a clear filter, 2 second exposure and 2x binning settings.
On the technique in general: qHTS replaces the single test concentration by a dilution series.
`CCC[C@@H](C)/C=C(\C)[C@H](O)[C@H](C)/C=C/CC[C@@H](O)[C@H](C)[C@H](O)[C@H](C)[C@H](O)[C@H](C)[C@H]1O[C@H]([C@H](C)C(=O)O)CC[C@@H]1C`: the Potency is 2.11 µM (active).
Turning to `CO[C@@H]1[C@H](O)[C@@H](C)O[C@@H](OC[C@H]2/C=C/C=C/C(=O)C(C)C[C@H](C)C(O[C@@H]3O[C@H](C)CC4(OC(=O)O[C@@H]4C)C3O)[C@@H](C)/C=C/C(=O)OC2C)[C@@H]1OC` (stereo not given in full), the “activity change, negative = cytotoxicity” value is -10.2% (inactive).
As to `C=C[C@@]1(C)CC[C@@H]([C@H](C)C(=O)/C=C/C(C)C)O1`, the result was inactive.
The same measure, in the same setting: the result for `C=C1C[C@@]23C=CC(=O)[C@@](C)(CCC(=O)Nc4c(O)ccc(C(=O)O)c4O)C2C[C@@H]1CC3O` (stereo not given in full) reads “inactive”.
On to `C[C@H]1C[C@@H]([C@@H]2CC[C@]34O[C@H](CC[C@@]35C[C@H](C)C(=O)O5)CN24)OC1=O`, for which the “activity change, negative = cytotoxicity” value is -2.22% (inactive).
Same read-out and setting: the result for `CCCCCCCC(=O)N[C@@H](CC(C)C)C(=O)N[C@H](C=O)CCC(=O)O` (Octanoyl-Leu-Glu-aldehyde) reads -14.4% (inactive); that for `C=C1C(=O)O[C@H]2C[C@H](C)[C@@H]3CC(=O)C(C)=C3[C@H](O)[C@H]12`, -5.54% (inactive).
`CC1(C)CC[C@]2(C(=O)O)CC[C@]3(C)C(=CC[C@@H]4[C@@]5(C)C[C@@H](O)[C@H](O)C(C)(C)[C@@H]5CC[C@]43C)[C@@H]2C1`: the Potency is 14.9 µM (active).
For the compound `O=C(O)CC1OCc2c(O)cccc21` (stereo not given), the “activity change, negative = cytotoxicity” value is 0.538% (inactive).
Turning to `CN1CC[C@]2(c3cccc4c3N[C@@H]3N(C)CC[C@]43[C@@]34CCN(C)[C@@H]3Nc3c([C@]56CCN(C)[C@H]5Nc5ccccc56)cccc34)c3ccccc3N[C@H]12`, the Potency is 18.8 µM (active).
In the case of `COc1ccc2oc3c(OC)c(OC)c(OC)c(OC)c3c(=O)c2c1`, the activity change, negative = cytotoxicity was 3.04% [at 7.64 µM] (inactive).
On to `C/C1=C/[C@@H](C)[C@H](O)C/C=C/CC/C=C/C(=O)O[C@@H]1[C@H](C)C(=O)/C=C/CC1CC(=O)NC(=O)C1`, for which the Potency is 21.1 µM (active).
Regarding `O=c1cc(-c2ccc(O)c(O[C@@H]3O[C@H](CO)[C@@H](O)[C@H](O)[C@H]3O)c2)oc2cc(O[C@@H]3O[C@H](CO)[C@@H](O)[C@H](O)[C@H]3O)cc(O)c12`, the compound was classed as inactive.
On to `C=C(C)CC[C@H](Cc1c(O)cc(O)c2c1O[C@H](c1ccc(O)cc1O)CC2=O)C(=C)C`, for which the Potency was 21.1 µM (active).
On to `C[C@@H](CCC[C@]1(C)C(=O)C=C[C@]23C[C@H]4C[C@H](O[C@@]4(C)C2)C31)C(=O)N[C@@H](CO)C(=O)O` (stereo not given in full), for which the “activity change, negative = cytotoxicity” value is 1.34% (inactive).
Turning to `CC1C(=O)C23CCC1C[C@@]21O[C@H]2C(C)(C)C=CC(=O)[C@@]23COC1=O` (stereo not given in full), the “activity change, negative = cytotoxicity” value is 0.68% (inactive).
As to `C=C(NC(=O)c1csc(-c2nc3c(cc2O)-c2nc(cs2)C(=O)NC(C(C)O)C(=O)N/C(=C(\C)O)c2nc(cs2)C(=O)NC2c4nc(cs4)C(=O)NC(COC(=O)c4c5c6c(cccc6n4O)COC(=O)[C@@H](OC4C[C@](C)(O)[C@H](N(C)C)[C@H](C)O4)C2OC5)c2nc-3cs2)n1)C(N)=O` (stereo not given in full), the outcome was inactive.
Consider `CC(=O)O[C@@H]1C=C2C(=O)OC[C@]2(O)[C@@]2(C)CCCC(C)(C)[C@H]12`, for which the Potency was 5.3 µM (active).
For the compound `C[C@@]12C[C@@H](C[C@H]3C(=O)O[C@@H](c4ccoc4)[C@H](OC(=O)c4ccccc4)[C@@H]31)OC2=O`, the compound was called inactive.
As to `O=C(O)[C@@]12CO[C@@]3(O)C4CCN(CC[C@H]31)[C@H]4c1c2[nH]c2ccccc12`, the “activity change, negative = cytotoxicity” value was -12.3% (inactive).
On to `O=C1CC(c2cc(O)cc(O)c2)Oc2cc(O)ccc21` (stereo not given), for which the “activity change, negative = cytotoxicity” value is -10.7% (inactive).
Same read-out and setting: the result for `C[C@@H]1C[C@H]2C[C@]3(CCCCN3C)[C@@H]3C[C@H]2[C@H](C1)N(C)C3` reads 3.01% (inactive); that for `C[C@@H]1O[C@@H](Oc2c(-c3ccc(O)cc3)oc3cc(O)cc(O)c3c2=O)[C@H](O)[C@H](O)[C@H]1O`, 2.39% (inactive).
For the compound `COc1ccc([C@@H]2c3cc(OC)c(OC)cc3C(=O)[C@H](C)C2C)cc1OC` (stereo not given in full), the outcome is “inactive [at 7.64 µM]”.
Consider `CC(O)/C=C/C1(O)C(C)(C)CC(O)CC1(C)O` (stereo not given), for which the call was inactive.
`C=C[C@]1(C)CC[C@@H]([C@H](C)C(=O)/C=C/C(C)C)O1`: the “activity change, negative = cytotoxicity” value is -10.5% (inactive).
For `C[C@@]12CCC[C@@](C)(C(=O)O)[C@H]1C[C@@H](O)[C@]13C[C@H]4C[C@H](O[C@@]4(C)C1)[C@@H]23`, the “activity change, negative = cytotoxicity” value is -6.89% (inactive).
In the case of `C=C1C[C@@]23C=CC(=O)[C@@](C)(CCC(=O)Nc4c(O)ccc(C(=O)O)c4O)C2C[C@@H]1CC3` (stereo not given in full), the compound was called inactive.
For `CCCCCCCCC[C@@H]1C[C@@H]2CC[C@H]3[C@@H](C(=O)OCCCCN=C(N)N)[C@@H](C)N=C(N1)N23`, the Potency was 13.1 µM (active).
As for `CC(=O)NC[C@@H]1O[C@H](CC/C=C(C)/C(C)=C/C=O)[C@H](C)C[C@H]1O`, the “activity change, negative = cytotoxicity” value was 1.98% (inactive).
Same read-out and setting: the result for `COC1C(O)C(OC(N)=O)C(Oc2ccc3c(O)c(NC(=O)c4ccc(O)c(CC=C(C)C)c4)c(=O)oc3c2C)OC1(C)C` (stereo not given) reads 1.71% (inactive); that for `Cc1cc(O)cc2oc(C[C@H](C)O)cc(=O)c12`, -4.2% (inactive).
`O=Cc1ccc2n1C[C@@]1(C[C@H](O)[C@H](O)CO1)OC2`: the compound was called inactive.
As to `O=C(O)CC1OC(=O)c2c(O)cccc21` (stereo not given), the result was inactive.
Consider `CCCCCCCCCCCCCCC[C@H](O)C[C@@H](O)C[C@@H](O)C[C@@H](O)C[C@@H](O)C[C@H]1CC=CC(=O)O1`, for which the Potency is 1.49 µM (active).
For `CC1=CC[C@@]2(C[C@@H]1O)[C@@H](C(=O)O)CC[C@H]2C(C)C`, the result was inactive.
For `CO[C@@H]1[C@H](O)[C@@H](C)O[C@@H](OC[C@@H]2C(C)OC(=O)/C=C/[C@H](C)C(O[C@@H]3O[C@H](C)CC4(OC(=O)O[C@@H]4C)C3O)[C@@H](C)CC(C)C(=O)CC[C@H]3OC23)[C@@H]1OC` (stereo not given in full), the “activity change, negative = cytotoxicity” value was -7.93% (inactive).
Still for that read-out and setting: in the case of `Oc1ccc(C2c3c(O)cc(O)cc3[C@@H]3C(c4ccc(O)cc4)c4c(O)cc(O)cc4[C@H]23)cc1` (stereo not given in full) it was -5.45% (inactive).
With `CC1C(=O)C23CCC1C[C@]21O[C@@H]2C(C)(C)C=CC(=O)[C@@]23COC1=O` (stereo not given in full), the result was inactive.
On the same count and under the same terms, the result for `CC[C@@H]1C[C@@]2(CC)OC(=O)[C@@]3(CC)OC(=O)[C@@H]1[C@@H]23` reads “inactive”.
